Whole data set: some 68,000 sequences, median “fluorescence intensity (a.u.)” near 9,100, cut for the highest 2% near 16,000. The list comes from a sample in which the highest values are over-represented; it also holds similar and randomly drawn sequences.
Biological target: OsWRKY34 (Oryza sativa, UniProt Q0JBA9 1-250)
Test: protein-binding microarray (RPBM); PBS, 2% BSA, 51.3 ng/ul salmon testes DNA, 50 uM zinc acetate, 200 nM TF, 25 C, 1 h; high values mean tight binding
Details: protein: recombinant; tags: N-terminal polyhistidine and DsRed monomer fusion (pET32a); label: CyDye5-dUTP incorporated in the synthesized complementary strand; 3' TTTTT single-stranded linker to array surface; dsDNA, one strand shown
How it was run: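 For the binding signal, per-feature fluorescence intensity was read in arbitrary units on an Axon 4000B scanner. Before scanning, a 2% BSA-blocked custom Agilent array made double-stranded with Cy5-dUTP was washed after 1 h at 25 °C with 200 nM protein and 50 µM zinc acetate. The proteins were Ni–NTA-purified transcription factors with N-terminal polyhistidine and DsRed fusions, expressed in E. coli BL21-CodonPlus.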

Chain of OsWRKY34 (Q0JBA9 entry or part of it): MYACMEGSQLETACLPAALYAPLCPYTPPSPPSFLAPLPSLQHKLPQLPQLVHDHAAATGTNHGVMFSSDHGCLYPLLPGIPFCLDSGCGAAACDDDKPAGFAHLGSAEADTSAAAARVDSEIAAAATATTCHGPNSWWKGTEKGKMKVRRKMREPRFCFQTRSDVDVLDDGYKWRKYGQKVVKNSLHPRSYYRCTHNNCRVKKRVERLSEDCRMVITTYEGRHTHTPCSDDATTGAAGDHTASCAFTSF

Sequence	binding signal
CCCTCCCTGGCCGTCGTGCCCGCCGCTGCTCGCCTTCGGCCGGAGTCACCTAGTGCAG	10100 fluorescence intensity (a.u.)
TCATTTTGACTTTTTTTAGTCAAACTCTTTTAATTTTAATCGGAGTCACCTAGTGCAG	19600 fluorescence intensity (a.u.)
CGATACTTTCATGGGTGGGTCCTATGTTGCACGGTTGGTTCGGAGTCACCTAGTGCAG	22900 fluorescence intensity (a.u.)
GTAGGAGGAGGAGGAGGAGGTGGTGGTGGTGGTGGTGATGCGGAGTCACCTAGTGCAG	15100 fluorescence intensity (a.u.)
TGTTATTATTGCCGTTGTCTTTATTTTTCTTTTTTGAAAACGGAGTCACCTAGTGCAG	9580 fluorescence intensity (a.u.)
TGTGGGACGATGGGGAGGTGTGGGGACGCACGCGGGGCGACGGAGTCACCTAGTGCAG	10200 fluorescence intensity (a.u.)
AGGCTCTATTGGTTTCTCCTCTGTACATACAGTAGTAGTCCGGAGTCACCTAGTGCAG	8640 fluorescence intensity (a.u.)
ACGCTGTTGTAATTCCAGATGTTGGTCAGTAGTCATTACTCGGAGTCACCTAGTGCAG	10700 fluorescence intensity (a.u.)
ACCTCTTCCTCGACGCCGCCGCCGACCACCACCCCGCCGGCGGAGTCACCTAGTGCAG	8670 fluorescence intensity (a.u.)
ACTTCCAAGTCTTCGACCGCGACACTCCTTACCCGCACGCCGGAGTCACCTAGTGCAG	8570 fluorescence intensity (a.u.)
CCCTCCTCTCCGCGCGCGCCACCTGTCCATCCGCGCGGAGCGGAGTCACCTAGTGCAG	8970 fluorescence intensity (a.u.)
ACCTACTCACAATCACAGAATCACATCATAACATTATTGTCGGAGTCACCTAGTGCAG	9160 fluorescence intensity (a.u.)
CCTCCTAGTTCCCTCGGCATGCAGACGATCTGCCAGTTTACGGAGTCACCTAGTGCAG	11700 fluorescence intensity (a.u.)
GTCAACGATCCGGCGTCTGTTCCACTTCTACCCTCCCATCCGGAGTCACCTAGTGCAG	8250 fluorescence intensity (a.u.)
GCCGCGCACGCCGTCATCTCTTTTTCGTTCCATACTTCTCCGGAGTCACCTAGTGCAG	10700 fluorescence intensity (a.u.)
TTGGTCAAAGTCAAACTGCTTTAAGTTTGACCAAGTTTGTCGGAGTCACCTAGTGCAG	21500 fluorescence intensity (a.u.)
TTCTTTTTTTGTGGGGAGAGGCGGGCTGTTTTTTTCTTGCCGGAGTCACCTAGTGCAG	15900 fluorescence intensity (a.u.)
TAGATCAATACTGCCTAACGAACTTTTTTTTTTTTTTACGCGGAGTCACCTAGTGCAG	16400 fluorescence intensity (a.u.)
TTGCAAATGCAACCCTATTATGCCATCCTTTGTTATCCTGCGGAGTCACCTAGTGCAG	9550 fluorescence intensity (a.u.)
GTTTTTCCTCTCTGCTTGTAACGCGTGATGTAAAATTTTCCGGAGTCACCTAGTGCAG	11000 fluorescence intensity (a.u.)
CCTTTCGTTTTATATTATAATTCGTTTTGACTTTTTTCTTCGGAGTCACCTAGTGCAG	10500 fluorescence intensity (a.u.)
TTCTTGGGGCTGGAGAGGGTGGGGATGGTGGTGCGGATGCCGGAGTCACCTAGTGCAG	15000 fluorescence intensity (a.u.)

Sequence	binding signal
ACTTTTTTTGGTGACTATGTGTTTCCCTGTGGTGGGCTTCCGGAGTCACCTAGTGCAG	12000 fluorescence intensity (a.u.)
CTTCTTATCTCCCATATCTTAGGGTGTGTTTCGTTTTATGCGGAGTCACCTAGTGCAG	8050 fluorescence intensity (a.u.)
TAGGTCTGCTTCAGAGATGGGGTTAGGGTTAGATTTGTTCCGGAGTCACCTAGTGCAG	14000 fluorescence intensity (a.u.)
TTGTTGTAAAGCTTATGGGTCTACTTTCATATGGTTTTGGCGGAGTCACCTAGTGCAG	64100 fluorescence intensity (a.u.)
TTTGACACCGTTGACTTTTTAGTACGTATTTGATCATTCGCGGAGTCACCTAGTGCAG	33800 fluorescence intensity (a.u.)
TGGGGTGGGTGCCCGGAGCTTTGATGCGCGTGGCCGCCGGCGGAGTCACCTAGTGCAG	12400 fluorescence intensity (a.u.)
CACCTCGCGCCGCGCCCCATCCTTATCGTCATGACACGCCCGGAGTCACCTAGTGCAG	8810 fluorescence intensity (a.u.)
TGTCCACACTTCCCAACTCATTAAATAGTTTGTTTTTTGACGGAGTCACCTAGTGCAG	8320 fluorescence intensity (a.u.)
GCTCCAGATCTGTGGGTGTCTTTGGGTGAGTGGGCAAATACGGAGTCACCTAGTGCAG	11200 fluorescence intensity (a.u.)
GTGCTTGTGTGGCGCGTGTGCTTGTCACAGACTCTGCTCCCGGAGTCACCTAGTGCAG	8660 fluorescence intensity (a.u.)
GTTGACCGTTGACCTTTTTGTGGGTCAACTCAATCAAGACCGGAGTCACCTAGTGCAG	16600 fluorescence intensity (a.u.)
TGCTGACTTGGCGTTGACCTGTGAAATTCTCTCGCTTCACCGGAGTCACCTAGTGCAG	11500 fluorescence intensity (a.u.)
CTCCCGTCAGTTGACCGTGTGTTGACCGTTAATTCTCAAGCGGAGTCACCTAGTGCAG	17500 fluorescence intensity (a.u.)
AGCCTGGAAGCCCATTCAGCGGCGGGGTTGGGGCGGCAGGCGGAGTCACCTAGTGCAG	10200 fluorescence intensity (a.u.)
GGGATGTGGCGGGCGGTGGGTCCAGGGAGGAGGAGGAGAACGGAGTCACCTAGTGCAG	15000 fluorescence intensity (a.u.)
TATCCGGTTTTCTGGTTGAGGGGTATGAATTAGATTCGACCGGAGTCACCTAGTGCAG	10200 fluorescence intensity (a.u.)
ACTTTAGTTTTTTTCCGTTGCAGCACACGGTTTTTTTTAACGGAGTCACCTAGTGCAG	9170 fluorescence intensity (a.u.)
TTCTGGATCTTGACTCTTGACCAGTTCATCCACACGTGTGCGGAGTCACCTAGTGCAG	8540 fluorescence intensity (a.u.)
GATCCGCATCACTGATTCACTGCACTTCGCCCGCCGTCTGCGGAGTCACCTAGTGCAG	9810 fluorescence intensity (a.u.)
CTGGGTGTGGGTGTGGGTCTGGGTCTGGGTGGAAGAGGAACGGAGTCACCTAGTGCAG	21200 fluorescence intensity (a.u.)
TGGGTGGGTTGGGTGGGTGGGTGGGTGCGCGGCGGGTATGCGGAGTCACCTAGTGCAG	32800 fluorescence intensity (a.u.)
AGGATCGAGGAATTCAGTTAAGCAAAAATATTTATACATGCGGAGTCACCTAGTGCAG	47600 fluorescence intensity (a.u.)

Sequence	binding signal
AGACTTTATTTTTTCCCTGGGCTAAGGACTAGTCCCATATCGGAGTCACCTAGTGCAG	8980 fluorescence intensity (a.u.)
GCCATTTGTACGTTTCTATTTTCTCAGTAATCAGACCATTCGGAGTCACCTAGTGCAG	11600 fluorescence intensity (a.u.)
ATCGCTGCTGTCTTCTCAAATTATAATTTACCGTTTTTAACGGAGTCACCTAGTGCAG	8090 fluorescence intensity (a.u.)
CTTTTTGTTTTGGCCTTGACGTCGTGTTCACCGCCTCTACCGGAGTCACCTAGTGCAG	11800 fluorescence intensity (a.u.)
GGTTTTCATGGTGCTGTGGATGTTCACTAGCTTTGGAGGGCGGAGTCACCTAGTGCAG	10900 fluorescence intensity (a.u.)
CGTCGGTGTGGTATGCTTGTCGCGCGGCGGCGCGGCCGTACGGAGTCACCTAGTGCAG	8790 fluorescence intensity (a.u.)
GGTGGTGGTGGTGGTGGATCGGGTGGCTTTGGCTGAGATGCGGAGTCACCTAGTGCAG	18100 fluorescence intensity (a.u.)
CTAACCCGCGCCCCAACCCTAGCCGCCTCCGCCCCGCCTCCGGAGTCACCTAGTGCAG	8920 fluorescence intensity (a.u.)
GTGGGTTGGGCCAAAGAAAGGTAGGCTGAGTGGAGGGATGCGGAGTCACCTAGTGCAG	10400 fluorescence intensity (a.u.)
CGATTGCCATTGTTCGTGTGTTTTTTCTTGTCTCTTTCCGCGGAGTCACCTAGTGCAG	11000 fluorescence intensity (a.u.)
ATGCCGTTGACTTTTTAAAATATATTTGACCATTTCCTATCGGAGTCACCTAGTGCAG	21700 fluorescence intensity (a.u.)
TATTTTTTGGTTGTCCTTTGTTTTTTTAAAAAATATTTGTCGGAGTCACCTAGTGCAG	8170 fluorescence intensity (a.u.)
GCCATTCTATAGGAGGTGGTGGGGAGGGTTTCGTGCTCCTCGGAGTCACCTAGTGCAG	10800 fluorescence intensity (a.u.)
TCTCCTGGTTTTGTGTGTTAGCGCTGTCAGTGTGTGGGTGCGGAGTCACCTAGTGCAG	8120 fluorescence intensity (a.u.)
TCCCTAAATGTTTGACACCGTTGACCTTTTTAAAACATTTCGGAGTCACCTAGTGCAG	17800 fluorescence intensity (a.u.)
TTGCTTGTCTGTTTGTTTTATTTATTTATGACGTCATTATCGGAGTCACCTAGTGCAG	12600 fluorescence intensity (a.u.)
TTTGGTCAAAGTCAAACTGCTTCTAGTTTGACTAAATTTACGGAGTCACCTAGTGCAG	17800 fluorescence intensity (a.u.)
GCTTAATTACATGGGAGAGGCTTTGTTTCTTGTTTATTTTCGGAGTCACCTAGTGCAG	8760 fluorescence intensity (a.u.)
TAGCTCGTCTACTCCTAGCTCTCTCGTCCAATCCGGCCGGCGGAGTCACCTAGTGCAG	8680 fluorescence intensity (a.u.)
CGAGTCTTTTGTGCGGGTGGTTGGGGCGTGGGCGGTGGCGCGGAGTCACCTAGTGCAG	23100 fluorescence intensity (a.u.)
TTGTATGATGCCGTTGATTTTTTTTGTCTAACGTTTAACCCGGAGTCACCTAGTGCAG	8360 fluorescence intensity (a.u.)
CTCGTTGTCGTGCTGCTTGTAATTCATCTAGTTTGTCTACCGGAGTCACCTAGTGCAG	10000 fluorescence intensity (a.u.)

Sequence	binding signal
ACCATTAACTTTTTCTTAATTCGTTTCACTATTTTTTTAACGGAGTCACCTAGTGCAG	9500 fluorescence intensity (a.u.)
GCAGCGACGACATCTGACGGCCTCACCTACCTTTCGGTCTCGGAGTCACCTAGTGCAG	8460 fluorescence intensity (a.u.)
CTCTCTCTCTCTCTCTCTCTCTCTCTCCAACGCGCGCGCGCGGAGTCACCTAGTGCAG	8700 fluorescence intensity (a.u.)
CCACCGGCGGGCCCCACCATCTTGACTCCTCTCTGTGATCCGGAGTCACCTAGTGCAG	8610 fluorescence intensity (a.u.)
TTTCGATTGTTGTTTATTTTCCAGCATTAGTTTTTAAATCCGGAGTCACCTAGTGCAG	8320 fluorescence intensity (a.u.)
ACCGATGACTTTTGGCAAAACTTACAGTAAAACTGCTTATCGGAGTCACCTAGTGCAG	8850 fluorescence intensity (a.u.)
GTGCAGTTTATACATTAACATGTTAATCCCACTTTACTACCGGAGTCACCTAGTGCAG	10300 fluorescence intensity (a.u.)
TATATTGCTCTTAATTTATTTGTGTTACTTTTTATGTGTTCGGAGTCACCTAGTGCAG	8330 fluorescence intensity (a.u.)
GCATACATCTCTACTACCTGCATCTCCATCTCAAATCAAACGGAGTCACCTAGTGCAG	10400 fluorescence intensity (a.u.)
CGGTAGGGCGAGCACGGGTGGGGTTGGTGGTGATTTTTTTCGGAGTCACCTAGTGCAG	20800 fluorescence intensity (a.u.)
GTTTCATAATCCTGTGTTCTTTTTGTTTACTATGGTTTTGCGGAGTCACCTAGTGCAG	11000 fluorescence intensity (a.u.)
CTTCTCTCCTCTCCGCTGTGGTTTCTTGCTGGTTCTTGGACGGAGTCACCTAGTGCAG	10400 fluorescence intensity (a.u.)
TGTTGTGTGTTAGTTGTGGTGGTAGCATTTTTTCCTGGTACGGAGTCACCTAGTGCAG	13000 fluorescence intensity (a.u.)
GCGCGCGCCGGCCTCCGTCTTCCTCCGCGGGTGCGCCACCCGGAGTCACCTAGTGCAG	10400 fluorescence intensity (a.u.)
CGGCGGCGGCGGCGGCGGCGGCGGAGGTGGTGTGGGTGGGCGGAGTCACCTAGTGCAG	8220 fluorescence intensity (a.u.)
CGGGTTCAATATATTGTTTTTTTTAAGACTGGTTCAATATCGGAGTCACCTAGTGCAG	8880 fluorescence intensity (a.u.)
ACCATTATTCTGTTGTCAACTGCATGCCGCAACAAACTGACGGAGTCACCTAGTGCAG	8420 fluorescence intensity (a.u.)
ATATATATGGATTAGGTTTGGATTGGGGATCATTTGTATGCGGAGTCACCTAGTGCAG	8360 fluorescence intensity (a.u.)
ACCATCAAGTTCTGCTTTTCTTCCCCATGTTTTTTTGCCCCGGAGTCACCTAGTGCAG	10700 fluorescence intensity (a.u.)
